According to PubChem BioAssay (EPA / NIEHS):
Activity calls are given as the source filed them. The calls were made as follows: active = hit-call score of the fitted dose curve at least 0.9, where 1 is the maximum; inactive = score below 0.9.

Assays:
Conditions in all cases: mRNA level, 48 h; actives raise or lower the signal
[1] = read-out: ABC Transporter (ABCB11), ABCB11 (gene 8647); assay: LTEA_HepaRG_ABCB11: Life Technologies and Expression Analysis (LTEA) Assay for ABC Transporter (ABCB11) using HepaRG (AID 2283463)
Summary of the method: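 ABCB11 transcript levels quantified by TaqMan qRT-PCR against three housekeeping genes after 48 h chemical exposure of HepaRG cultures. Concentrations up to 100 uM in half-log steps, 0.5% DMSO vehicle; both induction and suppression scored.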

[2] = read-out: ABC Transporter (ABCC2), ABCC2 (gene 1244); assay: LTEA_HepaRG_ABCC2: Life Technologies and Expression Analysis (LTEA) Assay for ABC Transporter (ABCC2) using HepaRG (AID 2283464)
Summary of the method: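 qRT-PCR (TaqMan, Fluidigm array) read-out of ABCC2 mRNA, normalized to three housekeeping genes. Differentiated HepaRG cells were treated 48 h in serum-free induction medium with 8-point half-log series from 100 uM in 0.5% DMSO; curves fitted bidirectionally relative to DMSO.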

[3] = read-out: Broad substrate specificity ATP-binding cassette transporter ABCG2 (Homo sapiens) (UniProt Q9UNQ0); assay: LTEA_HepaRG_ABCG2: Life Technologies and Expression Analysis (LTEA) Assay for ABC Transporter (ABCG2) using HepaRG (AID 2283465)
Summary of the method: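 ABCG2 transcript was quantified by TaqMan qRT-PCR against three housekeeping genes in HepaRG cells. Cells were treated in duplicate for 48 h across an 8-point half-log series up to 100 uM, with 0.5% DMSO vehicle. Gain or loss versus DMSO was fit.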

[4] = read-out: ATP-citrate lyase (ACLY), ACLY (gene 47); assay: LTEA_HepaRG_ACLY: Life Technologies and Expression Analysis (LTEA) Assay for ATP-citrate lyase (ACLY) using HepaRG (AID 2283466)
Summary of the method: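 ACLY mRNA quantified by qRT-PCR on Fluidigm arrays against three housekeeping genes, after 48 h chemical treatment of HepaRG cells (top concentration 100 uM, half-log steps, 0.5% DMSO vehicle). Up- or down-regulation fitted relative to DMSO.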

[5] = read-out: Peroxisomal acyl-coenzyme A oxidase 1 (ACOX1) gene, ACOX1 (gene 51); assay: LTEA_HepaRG_ACOX1: Life Technologies and Expression Analysis (LTEA) Assay for Peroxisomal acyl-coenzyme A oxidase 1 (ACOX1) gene using HepaRG (AID 2283467)
Summary of the method: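 ACOX1 transcript levels were quantified by TaqMan qRT-PCR against three housekeeping genes after 48 h chemical exposure of differentiated human HepaRG cells. Exposure used eight half-log steps topping at 100 uM, 0.5% DMSO vehicle, in duplicate. Bidirectional curve fits were made relative to DMSO.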

[6] = read-out: Bcl-2 (BAD) gene, BAD (gene 572); assay: LTEA_HepaRG_BAD: Life Technologies and Expression Analysis (LTEA) Assay for Bcl-2 (BAD) gene using HepaRG (AID 2283469)
Summary of the method: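 Read-out: qRT-PCR of BAD mRNA, normalized to three housekeeping genes. Human HepaRG cultures got 48 h chemical exposure in 0.5% DMSO, duplicate eight-point half-log series topping at 100 uM. Gain or loss of signal fitted versus DMSO vehicle.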

[7] = read-out: Bcl-2 (BAX) gene, BAX (gene 581); assay: LTEA_HepaRG_BAX: Life Technologies and Expression Analysis (LTEA) Assay for Bcl-2 (BAX) gene using HepaRG (AID 2283470)
Summary of the method: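 Cells were thawed, plated for 48 h, moved to serum-free induction medium and dosed for 48 h (highest concentration 100 uM, half-log steps, 0.5% DMSO). Total RNA was then analysed for BAX expression by qRT-PCR.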

[8] = read-out: adenosine kinase (ADK) gene, ADK (gene 132); assay: LTEA_HepaRG_ADK: Life Technologies and Expression Analysis (LTEA) Assay for adenosine kinase (ADK) gene using HepaRG (AID 2283471)
Summary of the method: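 Following 48 h exposure of HepaRG cells in 0.5% DMSO (top concentration 100 uM, duplicate wells), ADK mRNA induction or suppression was measured by qRT-PCR, normalised to ACTB/GAPDH/POLR2A, and fitted bidirectionally relative to vehicle.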

[9] = read-out: Alpha-fetoprotein (AFP) gene, AFP (gene 174); assay: LTEA_HepaRG_AFP: Life Technologies and Expression Analysis (LTEA) Assay for Alpha-fetoprotein (AFP) gene using HepaRG (AID 2283472)
Summary of the method: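 Chemicals were tested on differentiated HepaRG cells for 48 hours at eight concentrations up to 100 uM, with 0.5% DMSO as vehicle. AFP expression was then quantified by qRT-PCR and analyzed for gain or loss relative to DMSO.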

BCL2L11 (gene 10018) = assay: LTEA_HepaRG_BCL2L11: Life Technologies and Expression Analysis (LTEA) Assay for Bcl-2 (BCL2L11) gene using HepaRG (AID 2283473)
Summary of the method: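 HepaRG, 48 h exposure, 8-pt half-log series from 100 uM in 0.5% DMSO, duplicates; qRT-PCR (Fluidigm TaqMan) for BCL2L11, housekeeping-normalized; bidirectional curve fit relative to DMSO baseline.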

[10] = read-out: Apolipoprotein A-V (APOA5) gene, APOA5 (gene 116519); assay: LTEA_HepaRG_APOA5: Life Technologies and Expression Analysis (LTEA) Assay for Apolipoprotein A-V (APOA5) gene using HepaRG (AID 2283474)
Summary of the method: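 HepaRG, 48 h chemical exposure in serum-free induction medium, 8-pt half-log series (top 100 uM), 0.5% DMSO vehicle, duplicates. Readout: APOA5 mRNA by qRT-PCR, housekeeping-normalized; bidirectional fit vs DMSO baseline.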

[11] = read-out: Bcl-2 (BID) gene, BID (gene 637); assay: LTEA_HepaRG_BID: Life Technologies and Expression Analysis (LTEA) Assay for Bcl-2 (BID) gene using HepaRG (AID 2283476)
Summary of the method: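 Cells are plated, cultured 48 h, switched to serum-free induction medium, then dosed 48 h (100 uM top, half-log steps, 0.5% DMSO). RNA is isolated and BID expression read by qRT-PCR.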

Caspase-3 (Homo sapiens) = Caspase-3 (Homo sapiens) (UniProt P42574); assay: LTEA_HepaRG_CASP3: Life Technologies and Expression Analysis (LTEA) Assay for cysteine-aspartic acid protease (CASP3) using HepaRG (AID 2283477)
Summary of the method: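 HepaRG, 48 h exposure, 8 conc. (top 100 uM, half-log steps, duplicate), 0.5% DMSO vehicle; qRT-PCR of CASP3 transcript, housekeeping-normalised (ACTB/GAPDH/POLR2A); bidirectional curve fit vs DMSO baseline.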

[12] = read-out: Cytochrome P450 (CYP24A1), CYP24A1 (gene 1591); assay: LTEA_HepaRG_CYP24A1: Life Technologies and Expression Analysis (LTEA) Assay for Cytochrome P450 (CYP24A1) using HepaRG (AID 2283478)
Summary of the method: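 qRT-PCR read-out: CYP24A1 transcript levels normalized to three housekeeping genes, bidirectional curve fits against 0.5% DMSO baseline. Human HepaRG cells treated 48 h with chemicals at eight concentrations from 100 uM in half-log steps.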

[13] = read-out: Cytochrome P450 (CYP1A2), CYP1A2 (gene 1544); assay: LTEA_HepaRG_CYP1A2: Life Technologies and Expression Analysis (LTEA) Assay for Cytochrome P450 (CYP1A2) using HepaRG (AID 2283479)
Summary of the method: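 HepaRG, 48 h exposure, top 100 uM, half-log 8-pt, 0.5% DMSO vehicle, duplicates. Readout: TaqMan qRT-PCR of CYP1A2 mRNA, housekeeping-normalized (ACTB/GAPDH/POLR2A). Gain/loss fit relative to DMSO baseline.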

[14] = read-out: cysteine-aspartic acid protease (CASP8), CASP8 (gene 841); assay: LTEA_HepaRG_CASP8: Life Technologies and Expression Analysis (LTEA) Assay for cysteine-aspartic acid protease (CASP8) using HepaRG (AID 2283480)
Summary of the method: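 CASP8 transcript measured by TaqMan qRT-PCR with ACTB/GAPDH/POLR2A normalization, after 48 h chemical exposure of HepaRG cells in serum-free induction medium. Eight concentrations, top 100 uM, half-log steps, 0.5% DMSO vehicle; fits in both directions versus DMSO.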

[15] = read-out: Cytochrome P450 (CYP2B6), CYP2B6 (gene 1555); assay: LTEA_HepaRG_CYP2B6: Life Technologies and Expression Analysis (LTEA) Assay for Cytochrome P450 (CYP2B6) using HepaRG (AID 2283481)
Summary of the method: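 Read-out is CYP2B6 mRNA by TaqMan qRT-PCR, normalized to three housekeeping genes and fitted bidirectionally against 0.5% DMSO baseline. Human HepaRG cells received test chemicals for 48 h, top concentration 100 uM, half-log dilutions.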

[16] = read-out: Cytochrome P450 2C19 (Homo sapiens) (UniProt P33261); assay: LTEA_HepaRG_CYP2C19: Life Technologies and Expression Analysis (LTEA) Assay for CYP2C19 using HepaRG (AID 2283482)
Summary of the method: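 HepaRG, 48 h chemical exposure, 8-pt half-log series from 100 uM in 0.5% DMSO, duplicates. Readout: CYP2C19 mRNA by TaqMan qRT-PCR, housekeeping-normalized. Bidirectional fit vs DMSO baseline; phenobarbital 1mM as induction control.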

[17] = read-out: Apoptosis regulator Bcl-2 (Homo sapiens) (UniProt P10415); assay: LTEA_HepaRG_BCL2: Life Technologies and Expression Analysis (LTEA) Assay for Bcl-2 gene using HepaRG (AID 2283475)
Summary of the method: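 Plated human HepaRG cells are exposed to test chemicals for 48 h across eight concentrations from 100 uM downward in half-log steps (0.5% DMSO). BCL2 expression is then measured by qRT-PCR with housekeeping normalisation and fitted bidirectionally against vehicle.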

Measured: AC50

Apoptosis regulator Bcl-2 (Homo sapiens), sequence (P10415 whole entry, looked up): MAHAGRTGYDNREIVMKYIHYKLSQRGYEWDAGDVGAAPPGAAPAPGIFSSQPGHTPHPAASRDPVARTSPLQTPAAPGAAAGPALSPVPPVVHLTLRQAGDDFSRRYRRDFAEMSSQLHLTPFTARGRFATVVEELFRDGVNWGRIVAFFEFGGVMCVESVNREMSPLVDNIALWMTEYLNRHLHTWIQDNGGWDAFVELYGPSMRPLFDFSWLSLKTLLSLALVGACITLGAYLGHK
Caspase-3 (Homo sapiens), sequence (P42574 whole entry, looked up): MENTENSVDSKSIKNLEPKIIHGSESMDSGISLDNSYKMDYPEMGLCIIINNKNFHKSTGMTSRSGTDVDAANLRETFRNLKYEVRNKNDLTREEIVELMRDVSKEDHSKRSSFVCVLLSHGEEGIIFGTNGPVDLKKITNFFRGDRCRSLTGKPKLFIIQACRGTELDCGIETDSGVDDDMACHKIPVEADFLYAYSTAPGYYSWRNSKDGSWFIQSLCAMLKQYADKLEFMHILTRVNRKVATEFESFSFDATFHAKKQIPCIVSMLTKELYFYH
Cytochrome P450 2C19 (Homo sapiens), sequence (P33261 whole entry, looked up): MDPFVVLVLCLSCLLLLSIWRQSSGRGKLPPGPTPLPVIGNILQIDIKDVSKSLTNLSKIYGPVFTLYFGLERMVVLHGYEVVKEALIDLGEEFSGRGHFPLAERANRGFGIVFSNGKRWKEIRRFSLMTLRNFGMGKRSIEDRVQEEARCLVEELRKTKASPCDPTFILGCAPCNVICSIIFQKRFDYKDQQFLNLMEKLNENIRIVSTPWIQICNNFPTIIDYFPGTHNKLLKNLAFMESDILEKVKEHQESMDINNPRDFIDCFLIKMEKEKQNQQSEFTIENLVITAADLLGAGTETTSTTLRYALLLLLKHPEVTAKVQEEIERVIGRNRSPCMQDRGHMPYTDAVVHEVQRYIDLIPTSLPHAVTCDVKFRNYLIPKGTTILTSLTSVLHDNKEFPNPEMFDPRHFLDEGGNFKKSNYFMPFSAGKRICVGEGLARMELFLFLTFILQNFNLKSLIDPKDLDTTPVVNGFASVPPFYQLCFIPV
Broad substrate specificity ATP-binding cassette transporter ABCG2 (Homo sapiens), sequence (Q9UNQ0 whole entry, looked up): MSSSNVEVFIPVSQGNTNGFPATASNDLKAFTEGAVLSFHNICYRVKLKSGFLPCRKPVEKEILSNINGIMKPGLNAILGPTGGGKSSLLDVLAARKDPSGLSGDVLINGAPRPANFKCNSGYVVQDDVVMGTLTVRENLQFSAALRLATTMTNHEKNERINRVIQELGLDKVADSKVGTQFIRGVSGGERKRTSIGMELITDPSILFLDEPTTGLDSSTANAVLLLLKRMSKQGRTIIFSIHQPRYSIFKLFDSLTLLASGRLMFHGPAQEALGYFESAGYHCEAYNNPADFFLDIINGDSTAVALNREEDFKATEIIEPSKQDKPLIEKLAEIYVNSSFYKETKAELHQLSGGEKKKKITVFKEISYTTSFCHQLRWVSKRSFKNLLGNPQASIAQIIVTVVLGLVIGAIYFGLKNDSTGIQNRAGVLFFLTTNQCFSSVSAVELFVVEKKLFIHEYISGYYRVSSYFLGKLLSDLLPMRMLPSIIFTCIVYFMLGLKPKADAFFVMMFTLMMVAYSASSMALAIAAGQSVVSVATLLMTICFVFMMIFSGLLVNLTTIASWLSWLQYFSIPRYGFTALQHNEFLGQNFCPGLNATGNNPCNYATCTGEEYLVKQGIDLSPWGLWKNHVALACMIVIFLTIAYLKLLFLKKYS

CC(=O)OCCC(C)C
inactive: [1] | [2] | [3] | [4] | [5] | [6] | [7] | [8] | [9] | BCL2L11 (gene 10018) | [10] | [11] | Caspase-3 (Homo sapiens) | [12] | [13] | [14] | [15] | [16]

CC(C)=CCC/C(C)=C/CO
inactive: [1] | [2] | [3] | [4] | [5] | [6] | [8] | [9] | BCL2L11 (gene 10018) | [10] | [11] | Caspase-3 (Homo sapiens) | [14]

Clc1nc(Cl)c(Cl)c(Cl)c1Cl
inactive: [1] | [2] | [3] | [4] | [5] | [6] | [8] | [9] | BCL2L11 (gene 10018) | [10] | [17] | [11] | Caspase-3 (Homo sapiens) | [12] | [13] | [14] | [15] | [16]

COc1ccc(-n2nc(C(F)F)cc2-c2ccc(S(C)=O)cc2)cc1 (configuration not stated)
inactive: [3] | [4] | [5] | [6] | [8] | [9] | BCL2L11 (gene 10018) | [10] | [11] | Caspase-3 (Homo sapiens) | [12] | [14]
active: [1] 17.3 µM | [2] 30.9 µM | [13] 50 µM | [15] 13.4 µM | [16] 26.8 µM

COc1ccc(/C=C/S(=O)(=O)NC(=O)c2ccc(C)cc2Cl)cc1
inactive: [2] | [3] | [4] | [5] | [6] | [7] | [8] | [9] | BCL2L11 (gene 10018) | [10] | [11] | Caspase-3 (Homo sapiens) | [12] | [13] | [14] | [16]
active: [1] 79.3 µM | [15] 89.8 µM

CCCCC(CC)COC(=O)c1ccc(C(=O)OCC(CC)CCCC)cc1 (configuration not stated)
inactive: [1] | [2] | [3] | [4] | [5] | [6] | [7] | [8] | [9] | BCL2L11 (gene 10018) | [10] | [11] | Caspase-3 (Homo sapiens) | [12] | [13] | [14] | [15] | [16]

CC(C)CCCCCCCOC(=O)CCCCC(=O)OCCCCCCCC(C)C
inactive: [1] | [2] | [3] | [4] | [5] | [6] | [8] | [9] | BCL2L11 (gene 10018) | [10] | [17] | [11] | Caspase-3 (Homo sapiens) | [12] | [13] | [14] | [15] | [16]

Cc1ccc(S(=O)(=O)O)cc1C
inactive: [1] | [2] | [3] | [4] | [5] | [6] | [7] | [8] | [9] | BCL2L11 (gene 10018) | [10] | [11] | Caspase-3 (Homo sapiens) | [12] | [13] | [14] | [15] | [16]

CN(C)c1ccc(Cc2ccc(N(C)C)cc2)cc1
inactive: [1] | [2] | [3] | [4] | [5] | [6] | [8] | BCL2L11 (gene 10018) | [11] | [12] | [14]
active: [9] 50 µM | [10] 76.1 µM | Caspase-3 (Homo sapiens) 50 µM | [13] 13 µM | [15] 1.6 µM | [16] 12.5 µM

CC(C)c1cccc(C(C)C)c1N1C(=O)c2ccc(O)cc2C1=O
inactive: [5] | [6] | [8] | BCL2L11 (gene 10018) | [10] | [11] | Caspase-3 (Homo sapiens) | [12] | [13] | [14]
active: [1] 89.9 µM | [2] 29 µM | [3] 50 µM | [4] 74.8 µM | [9] 79.9 µM | [15] 88.6 µM | [16] 91.5 µM

Cc1ccc(C)c(O)c1
inactive: [1] | [2] | [3] | [4] | [5] | [6] | [8] | [9] | BCL2L11 (gene 10018) | [10] | [17] | [11] | Caspase-3 (Homo sapiens) | [12] | [14] | [16]
active: [13] 51.2 µM | [15] 51.2 µM

CCCC(=O)OCC
inactive: [1] | [2] | [3] | [4] | [5] | [6] | [8] | [9] | BCL2L11 (gene 10018) | [10] | [11] | Caspase-3 (Homo sapiens) | [12] | [13] | [14] | [15] | [16]
